Growth data for 40 compounds are collected here from PubChem BioAssay (NCI).

Where “and” joins values, the source holds several entries; their conditions need not be identical. Equal entries are not always repeated. Compounds without any hit were thinned out: in the full panel of roughly 83,000, 20% have a hit.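 Note: values are percent growth. 100 is the growth of untreated cells, values between 100 and 0 indicate rising inhibition; between -100 and 0 indicates cell death.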 Values without a mark were called inactive.

The experiment relates to SNB-19 CNS. As to the kind of experiment: NCI-60 one-dose screen, 48 h (100 = growth as untreated, 0 = no growth, -100 = all killed). The note with it: 10 µM unless noted. How it is done: Growth inhibition of the SNB-19 human tumor cell line is measured as a screen for anti-cancer activity. Cells are grown in 96 well plates and exposed to the test compound for 48 hours. Compounds are tested at a single concentration, which is 10^-5 M for most compounds. The reported endpoint is percent growth (GI% or GIPRCNT), where numbers from 0 - 100% represent growth inhibition, and numbers from -100% - 0 represent cell death. For example, a value of 40 represents 60% growth inhibition. A value of 0 means no net growth occurred over the course of the experiment. A value of -40 indicates 40% of cells at the beginning of the experiment died by the end of the experiment. A value of -100 means all cells are dead at the end of the experiment.
NCI-60 Human Tumor Cell Lines Screen was performed using the standard one-dose NCI protocol, which is described in more detail at https://dtp.cancer.gov/discovery_development/nci-60/default.htm.
Compounds with GIPRCNT values below 10 were considered active. Activity score was based on GIPRCNT using the following formula: […]
Score is 0 for GIPRCNT values of 100 or above, 50 for GIPRCNT values of 0, and 100 for GIPRCNT values of -100.
For the compound `Nc1ccc(S(=O)(=O)F)cc1`, the growth was 105%. Next, `N#CC(C#N)=C(C#N)C#N`: 102%.

In the case of `c1ccc(CCN2CCCCC2)nc1`, the growth was 109%. Take `CN(C)c1ccc(C=C2C(=O)NC(=O)NC2=O)cc1`: the growth is 99.6%.

`CNC(=O)O/N=C(\SC)C(=O)N(C)C`: the growth is 106%. Regarding `CC1=C2[C@H]3OC(=O)[C@@H](C)[C@@H]3CC[C@@]2(C)C=CC1=O`, the growth is 110%. Next, `COc1ccc(N)cc1OC`: 101%; `O=C(NC1=NCC[Se]1)c1ccccc1O`: 68.5%.

As for `CC1(C)N=C(N)N=C(N)N1c1ccc(CCC(=O)Nc2ccc(S(=O)(=O)F)cc2)cc1`, the growth is 55%.

Consider `O=C1CCCCC1CN1CCCCC1` (stereo not given), for which the growth is 108%. For `CC[C@H](CC[C@@H](C)[C@H]1CC[C@H]2[C@@H]3CC[C@H]4C[C@]5(CC[C@]4(C)[C@H]3CC[C@]12C)OO[C@](C)(C(F)(F)F)O5)C(C)C`, the growth is 90.4%. With `COc1ccc(/C=C(/C)[N+](=O)[O-])cc1OC` the figure was 65.9% and 79.3%.

Turning to `CC1=CC(=Nc2ccc(N(CCCl)CCCl)cc2)C=C(C)C1=O`, the growth is 37.9%. Next, `CC1=C(C)C(=O)O[C@@H]([C@](C)(O)[C@]2(O)CC[C@@]3(O)[C@@H]4C[C@H]5O[C@]56CC=CC(=O)[C@]6(C)[C@H]4CC[C@]23C)C1`: 30.8%. Turning to `O=Cc1cn(Cc2ccccc2)c2ccccc12`, the growth is 93.8%. Next, `CC(=O)C(N)Cc1ccccc1` (stereo not given): 99.3%; `COc1ccc(C(C#N)C(C)=O)cc1` (stereo not given): 105%. With `O=S(OO)c1cc(Cl)c(O)c(Cl)c1` (stereo not given) the figure was 104%. On to `O=C1C=C(N2CC2)c2ccccc2C1=O`, for which the growth is 82.7%. With `O=[N+]([O-])c1ccc(OCc2ccc(S(=O)(=O)F)c(Cl)c2)c(Cl)c1` the figure was 108%; with `Cn1cc(-c2csc(-c3cn(CCCCN4CCOCC4)c4ccc(F)cc34)n2)c2cccnc21`, 88.2%. Next, `C[C@]12CC[C@H](O)C[C@@H]1CC[C@@H]1[C@@H]2CC[C@]2(C)OC(=O)CC[C@@H]12`: 96.6%; `COc1cc(C=C2C(=O)NC(=O)NC2=O)ccc1O`: 96.7%. On to `Cn1cc(C(=O)C[n+]2ccccc2)c2ccccc21`, for which the growth was 105%. Next, `CCCCS(=O)(=O)Cl`: 110%. Next, `COc1ccc2c(c1)c(-c1nc(-c3cn(C)c4ncccc34)cs1)cn2CCCCN1CCOCC1`: 35.1%; `COC[C@H]1OC(=O)c2coc3c2[C@@]1(C)C1=C(C3=O)[C@@H]2CCC(=O)[C@@]2(C)C[C@H]1OC(C)=O`: 66.2%; `CC/C(=C(\c1ccc(OCCN2CCOCC2)cc1)c1ccc(OC(=O)Cc2ccccc2)cc1)c1ccc(Cl)cc1`: 99.6%.

`CO[C@@H]([CH2][Hg][O]C(=O)c1ccccc1)[C@@H]([CH2][Hg][O]C(=O)c1ccccc1)OC`: the growth was 96.5%. For `CN1CCC2(CC1)C(C#N)C(=O)NC(=O)C2C#N` (stereo not given), the growth is 99%. Next, `OCCNC1CCCCC1`: 105%; `CCOC(=O)c1ccccc1C(=O)OCC`: 105%; `COC(=O)CCP(CCC(=O)OC)c1ccccc1`: 119%.

As for `CC1(C)CN=C(NN=C(/C=C/c2ccc(C(F)(F)F)cc2)/C=C/c2ccc(C(F)(F)F)cc2)NC1`, the growth was 37.9%. With `CC(=O)Nc1nc2c(s1)C1=CC[C@H]3[C@@H]4CC[C@H](OC(C)=O)[C@@]4(C)CC[C@@H]3[C@@]1(C)CC2` the figure was 62%. Next, `C(=NC1CCCCC1)=NC1CCCCC1`: 103% and 83.9%; `O=C(O)C(Br)CBr` (stereo not given): 107%. With `CCC(=O)C(CC(C)N1CCCCCC1)(c1ccccc1)c1ccccc1` (stereo not given) the figure was 95.2%; with `COc1c(O)cc2c(c1OC)-c1ccc(SC)c(=O)cc1C(NC(C)=O)CC2` (stereo not given), 18.5%; with `CCCCCCCCCCCCCCCCCC1OCC(COC(=O)O[C@@H](C(=O)O[C@H]2C[C@@]3(O)[C@@H](OC(=O)c4ccccc4)[C@@H]4[C@]5(OC(C)=O)CO[C@@H]5C[C@H](O)[C@@]4(C)C(=O)[C@H](OC(C)=O)C(=C2C)C3(C)C)[C@@H](NC(=O)c2ccccc2)c2ccccc2)O1` (stereo not given in full), 49.1%.
